USP7 inh: blocks human USP7 ubiquitin-rhodamine cleavage; purified USP7, Ub-rhodamine cleavage fluorescence; inhibition, % at 20 µM; actives 0.3% (n = 47,000); AID 1645854
USP8 block: inhibitors of human USP8 deubiquitinase. P40818. purified USP8, Ub-rhodamine cleavage fluorescence, 30 min. inhibition, % at 20 µM. actives 4.2% (n = 47,000). AID 1645853
USP17 block: blocks human USP17 ubiquitin-rhodamine cleavage; A8MUK1; purified USP17, Ub-rhodamine cleavage fluorescence, 3 h; inhibition, % at 50 µM; actives 6.5% (n = 47,000); AID 1645855
USP30 block: human USP30 deubiquitinase inhibition | AID 1645860 | inhibition, % at 25 µM | actives 5.3% (n = 47,000) | Q70CQ3 | purified USP30, Ub-rhodamine cleavage fluorescence
Target sequence (Q70CQ3 whole entry, looked up): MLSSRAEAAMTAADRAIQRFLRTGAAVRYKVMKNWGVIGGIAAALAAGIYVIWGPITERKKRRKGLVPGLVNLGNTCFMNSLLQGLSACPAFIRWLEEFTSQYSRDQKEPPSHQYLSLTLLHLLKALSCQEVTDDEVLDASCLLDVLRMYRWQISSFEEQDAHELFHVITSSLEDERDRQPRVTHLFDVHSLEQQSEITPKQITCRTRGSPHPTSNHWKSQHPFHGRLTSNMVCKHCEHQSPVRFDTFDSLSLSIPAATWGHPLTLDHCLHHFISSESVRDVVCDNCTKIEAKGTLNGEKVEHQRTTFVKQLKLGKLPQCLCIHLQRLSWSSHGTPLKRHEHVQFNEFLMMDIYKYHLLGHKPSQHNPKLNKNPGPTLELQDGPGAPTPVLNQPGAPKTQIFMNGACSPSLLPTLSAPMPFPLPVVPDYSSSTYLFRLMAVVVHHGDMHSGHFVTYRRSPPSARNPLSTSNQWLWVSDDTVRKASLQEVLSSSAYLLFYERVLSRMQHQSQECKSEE
USP10 block: inhibitors of human USP10 deubiquitinase; AID 1645856; purified USP10, Ub-rhodamine fluorescence, 60 min; inhibition, % at 20 µM; Q14694; actives 1.1% (n = 47,000)
UCHL1 block: inhibitors of human UCHL1 deubiquitinase; AID 1645859; purified UCHL1, Ub-rhodamine cleavage fluorescence; inhibition, % at 20 µM; actives 0.2% (n = 47,000)
An asterisk follows results filed as active; i = inactive; . = no result shown. Hits are enriched below; roughly 13% of the tested compounds scored in any of these assays. Rule as the data show it: active = inhibition above about 30%; inactive = the rest.

SMILES | USP7 inh | USP8 block | USP17 block | USP30 block | USP10 block | UCHL1 block
O=c1oc2c3c(c(Cl)cc2c2c1CCCC2)OCN(Cc1ccccc1)C3 | -16 | 82* | 44* | -120 | 5 | 8
COc1cc(C(=O)NCC(c2ccccc2)c2c[nH]c3ccccc23)cc(OC)c1OC (configuration not stated) | -3 | -16 | 0 | -5 | 4 | 10
CCOC(=O)Cc1ccc(NC(=O)Nc2ccc3snnc3c2)cc1 | -7 | -1 | 27 | -21 | 1 | 1
Cc1c(C(=O)NCC(c2ccco2)N2CCCC2)oc2ccccc12 (configuration not stated) | -4 | -2 | -20 | -16 | -7 | -2
CCn1c(COc2ccc(OC)cc2)nnc1SCc1ccccc1Cl | -25 | 5 | 19 | 32* | 4 | 4
CC(C)c1ccc(NC(=O)c2cc3ncc(Br)cn3n2)cc1 | -128 | 61* | 52* | -38 | 26 | 14
Cc1oncc1C(=O)N1CC[C@H]2CO[C@H](CN3CCOCC3)[C@H]2C1 | 6 | -141 | 6 | 30* | 0 | 22
COc1cccc(C(C)NC(=O)c2ccc(-c3nc4cccnc4n(C)c3=O)cc2)c1 (configuration not stated) | 4 | 4 | 1 | 22 | 0 | 4
Cn1nc(-c2ccccc2)c(COC(=O)c2cc(C(F)(F)F)cc(C(F)(F)F)c2)c1S(=O)(=O)c1ccc(Cl)cc1 | 5 | 20 | 15 | 16 | 2 | -1
Cc1cccc(CNC(=O)Cn2cc(-c3nnco3)c3ccccc32)c1 | -6 | -1 | 46* | 11 | 5 | 2
COc1cccc(C(=O)Nc2ccc(-c3ccc(N4CCOCC4)nn3)cc2)c1 | 4 | 13 | 15 | 23 | 15 | 0
O=C(Nc1cc(Cl)ccc1O)c1ccc(Cn2cnc3ccccc3c2=O)cc1 | -8 | -1 | 45* | -8 | 9 | 0
Cc1ccc(N2CC(c3nnc(NC(=O)CCc4ccccc4)s3)CC2=O)cc1 (configuration not stated) | 9 | 56* | 18 | 29 | 26 | 1
CCOc1ccc2c(c1)c(=O)c(C(=O)c1ccc(C)cc1)cn2CC(=O)Nc1ccc(OC)c(OC)c1 | 26 | 87* | 36* | 70* | 48* | 15
CCOC(=O)c1sc(NC(=O)NC2CCCCC2)nc1C | -4 | 0 | 8 | 15 | 7 | -1
Cc1ccc(Cl)cc1NC(=O)Cn1c(=O)n(CCC(=O)NC2CCCC2)c(=O)c2ccccc21 | 1 | 22 | 23 | 41* | 3 | 3
CC(C)(C)C(=O)C1C2C(=O)N(c3ccc4c(c3)OCO4)C(=O)C2C2c3ccccc3C=CN12 (configuration not stated) | -27 | 53* | 69* | -17 | 21 | 11
Cn1c(-c2nnc(SCC(=O)NCCc3ccccc3)o2)cc2ccccc21 | 3 | 23 | 43* | 57* | 11 | 2
CN1CCN(C(=O)c2ccc(-c3ccc(NCc4ccccc4)nn3)cc2)CC1 | -1 | -209 | 7 | 1 | -4 | -2
COc1cccc(CNC(=O)[C@H](C)NC(=O)N2CCn3c2nc2ccccc23)c1 | -3 | -1 | -22 | -1 | -4 | -2
CCOc1ccccc1N(CC(=O)NCc1ccccc1)C(=O)CCC(=O)Nc1ccccn1 | -12 | -2 | -5 | 6 | -1 | 0
Cc1cc(NC2CCCCC2)n2nc(C)c(-c3ccc(F)cc3)c2n1 | 4 | -6 | -2 | -5 | 0 | -1
O=S(=O)(c1ccc(Br)cc1)N1CCC(N2CCOCC2)CC1 | -2 | -2 | -3 | 9 | 3 | -2
Cc1c(OCc2nn[nH]n2)ccc2c1oc(=O)c1ccccc12 | 2 | -28 | -26 | -18 | 10 | 0
CCOC(=O)N1CCN(Cc2nnnn2-c2cccc(F)c2)CC1 | 3 | 4 | 17 | 34* | 1 | 1
SMILES | USP7 inh | USP8 block | USP17 block | USP30 block | USP10 block | UCHL1 block
O=C(Nc1ccccc1C(=O)NC1CCSC1)c1ccc([N+](=O)[O-])cc1 (configuration not stated) | 0 | 11 | 46* | 45* | 15 | 1
Cc1cc(N2CCCCCC2)n2nc(CN3CCN(C(C)C)CC3)nc2n1 | -25 | -34 | -81 | -164 | -2 | -26
O=C(c1cc(-c2ccccc2)nn1-c1ccccc1)N1CCN(C(=O)C2CCCO2)CC1 (configuration not stated) | 1 | 10 | 9 | 37* | -2 | 4
CCN1c2ccc(S(=O)(=O)N3CCOCC3)cc2N(Cc2c(F)cccc2F)C1C (configuration not stated) | 2 | -26 | -4 | -82 | 1 | -2
Cc1ccc(S(=O)(=O)Nc2nc(-c3ccc4c(c3)NC(=O)C(C)O4)c(C)s2)cc1 (configuration not stated) | 13 | 50* | . | 26 | 41* | 4
O=c1c2c(ccn1Cc1nc(C3CC3)no1)ccn2Cc1cccnc1 | -1 | 29 | 8 | 10 | 1 | 4
O=C(NCC(c1cccnc1)N1CCc2ccccc2C1)C(=O)Nc1ccc2c(c1)OCO2 (configuration not stated) | 3 | 24 | 75* | -6 | 19 | 3
Cc1cn2c(=O)cc(COc3cccc(C(F)(F)F)c3)nc2s1 | 2 | -1 | 14 | 0 | 0 | 2
Cc1nc2cc(-c3noc(-c4cccc5[nH]ccc45)n3)ccc2o1 | 12 | 55* | 36* | 5 | 3 | 3
FC(F)(F)c1cc(-c2ccco2)nc2nc(N3CCN(c4ccccc4)CC3)nn12 | -26 | -13 | -70 | -108 | -5 | -18
c1ccc(-c2cc3nc(NCCc4ccccn4)ccn3n2)cc1 | -2 | -32 | -22 | -30 | -6 | -2
CC(=O)c1ccc(S(=O)(=O)N(Cc2ccc(C(=O)NC3CC3)cc2)C2CC2)cc1 | -4 | 16 | 27 | 30* | 5 | 2
COc1ccc(-c2nnc(SCc3ccccc3C#N)o2)c(OC)c1 | -8 | 13 | 25 | 50* | 1 | 6
O=C(COC(=O)c1cc2ccccc2oc1=O)Nc1ccc2c(c1)CCC2 | 4 | 11 | 10 | 18 | -1 | 0
CNC(=O)c1ccccc1NC(=O)c1c(O)c2cccc3c2n(c1=O)CC3 | -6 | -118 | -23 | -37 | -1 | -2
Nc1nonc1C(=O)NCCNCc1cccc(OCc2ccc(Cl)cc2)c1 | -55 | -3 | 9 | 17 | 2 | 0
CC(=O)N1[C@@H]2CN(C(=O)c3cc(C)[nH]c(=O)n3)[C@@H]3CCCC[C@H]1[C@]3(C)C2 | 0 | -11 | -15 | -53 | -3 | -5
